Reference: PubChem BioAssay (NCI)
Where “and” joins values, the source holds several entries; their conditions need not be identical. Equal entries are not always repeated. This is part of a sample that, as a whole, favours compounds with a hit. Of some 83,000 tested, about 20% had one in any assay.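 Each cell line was grown in a 96-well plate and treated with one concentration of compound for 48 hours. Values below 10 were considered active.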 Calls of active or inactive are those of the source.

tested on: HL-60(TB) leukemia; assay: NCI-60 one-dose screen, 48 h (100 = growth as untreated, 0 = no growth, -100 = all killed); settings: 10 µM unless noted

Row | Structure (SMILES) | growth
1 | CN(C)c1ccc(/C=c2\sc3nc4ccccc4n3c2=O)cc1 | 94.7% (inactive)
2 | Nc1ccc(-c2nnc(SCc3ccc(O)c4ncccc34)n2-c2ccccc2)cc1 | 11.5% (inactive)
3 | COC1CCN(Cc2ccc3c(NNC(=O)c4cnccn4)nc4cc(F)ccc4n23)C1 (configuration not stated) | -19.4% (active)
4 | Cc1ccc(C(=O)Nc2cccc(C(F)(F)F)c2)cc1Nc1nc(-c2cnccn2)nc2c1cnn2C | 22% (inactive)
5 | COc1cccc2c1C=CC1(O2)Oc2cccc(OC)c2C=C1C (configuration not stated) | 0.839% (active)
6 | NS(=O)(=O)Oc1ccc2nc(Nc3ccc(F)c(F)c3)ccc2c1 | 71.3% (inactive)
7 | Cc1ccc(OCc2occc2C(=O)N2CCOCC2)cc1 | 107% (inactive)
8 | Oc1ccc(CSc2nnc(-c3ccncc3)n2-c2ccccc2)c2cccnc12 | 10.9% (inactive)
9 | Cc1ccc2c(n1)C(=O)C(Cl)=C(Nc1cccc(C(F)(F)F)c1)C2=O | 32.3% (inactive)
10 | Cc1nn(-c2ccccc2)c2nc(CCl)[nH]c(=O)c12 | 33.1% (inactive)
11 | Cn1cc(-c2nn3cc(-c4ccncc4)nc3s2)c2cc(Br)ccc21 | 17.3% (inactive)
12 | COc1ccc(-c2cc(C(=O)N=Nc3c(O)[nH]c4ccccc34)c3ccccc3n2)cc1OC | 106% (inactive)
13 | CNc1ncc2cc(-c3ccc(-c4ncccc4F)cc3Cl)c(=O)n(CC3OCC(N)CO3)c2n1 (configuration not stated) | 20.5% (inactive)
14 | COc1ccc(C(=O)c2c(N)c(C#N)cn2-c2ccc(Cl)cc2Cl)cc1 | 84.7% (inactive)
15 | O=C1Nc2ccc(Cl)cc2/C1=C/c1ccc(OCc2ccc(Br)cc2F)cc1 | 98% (inactive)
16 | C/C=C/CC(C)C(O)[C@H](NC(=O)[C@@H]1CCCN1C(=O)[C@](C)(CC)NC(=O)CCCCCCCCC)C(=O)N[C@@](C)(CC)C(=O)N[C@@H](CCC(N)=O)C(=O)N[C@H](CCC(N)=O)C(=O)NC(C)(C)C(=O)NC(C)(C)C(=O)N[C@@H](CCC(N)=O)C(=O)N[C@H](CC(C)C)C(=O)N[C@H](CO)CC(C)C (some centres not stated) | 52.5% (inactive) and -38.8% (active)

Row | Structure (SMILES) | growth
17 | N=c1c2cc(-c3ccccc3)oc2ncn1/N=C/c1ccccc1 | 58.8% (inactive)
18 | O=S(=O)(Nc1ccc2c(c1)OC(F)(F)O2)c1ccc(-c2cnc(C3CC3)o2)cc1 | 3.85% (active)
19 | CCOc1cccc(/C(N)=N/C(N)=N/c2nc3ccccc3s2)c1 | 72.2% (inactive)
20 | O=S(=O)(Oc1ccc(-c2nnc(Nc3ccccc3)s2)cc1)C(F)(F)C(F)(F)C(F)(F)C(F)(F)C(F)(F)C(F)(F)F | 70.6% (inactive)
21 | O=C1Nc2cc(Cl)ccc2/C1=C\c1ccc(OCc2ccccc2)cc1 | 113% (inactive)
22 | Cn1ccnc1C(=O)/C=C/c1ccc(NC(=O)Nc2ccc(Cl)cc2)cc1 | 44.2% (inactive)
23 | COCCC[C@H]1O[C@@](O)([C@H](C)[C@@H]2CC(OC)C(O)/C=C(C)/C=C(C)/C=C(\C)C(OC3O[C@@H](C)[C@H](O)C(O)[C@@H]3O)C(C)/C=C(C)/C=C(OC)/C=C(\C)C(=O)O2)C(OC)C(O)[C@]1(C)O[C@H]1C[C@@H](O)[C@H](O[C@H]2C[C@](C)(O)[C@H](O)C(C)O2)C(C)O1 (some centres not stated) | 36% (inactive)
24 | Cn1cc(C2=C(c3coc4cc(Br)ccc34)C(=O)NC2=O)c2ccccc21 | 44.5% (inactive)
25 | O=C1[C@H]2Cc3c([nH]c4ccccc34)[C@@H](c3ccc(Br)cc3)N2C(=O)CN1C1CCN(CC2CCCCC2)CC1 | -70.6% (active)
26 | Nc1nc(Nc2ccccc2SSc2ccccc2Nc2nc(N)nc(-c3cccc(Br)c3)n2)nc(-c2cccc(Br)c2)n1 | 83% (inactive)
27 | NS(=O)(=O)c1ccc(Nc2nc(N/N=C/C=C/c3ccccc3)nc(Nc3ccccc3)n2)cc1 | 38.6% (inactive)
28 | COc1cc(CNC(=O)/C=C/c2ccccc2)ccc1OCC(=O)NO | 121% (inactive)
29 | O=C(Nc1nc2ccc(O)cc2s1)c1cccc(C(F)(F)F)c1 | 18.3% (inactive)
30 | CSc1ccc(C(=NNS(=O)(=O)c2ccc(C)cc2)c2ccc(Cl)cc2)cc1 | 97.1% (inactive)
31 | CN1CCN(CC#CCn2c3c(c4ccccc42)C[C@]2(C)[C@H]4CC=C5[C@@H]6CC(C)(C)CC[C@]6(C(=O)N6CCOCC6)CC[C@@]5(C)[C@]4(C)CC[C@H]2C3(C)C)CC1 | 16.2% (inactive)
32 | O=C1C[C@@H](c2ccccc2)Oc2c(Cc3ccccc3O)c(O)c(Cc3cc(Cc4cc(Cc5ccccc5O)ccc4O)ccc3O)c(O)c21 | 95.1% (inactive)
